From ChEMBL document CHEMBL3433997, “St. Jude Leishmania screening dataset” (2016)

These compounds were tested against Solute carrier family 2, facilitated glucose transporter member 1 (Homo sapiens) (UniProt P11166) (assay: ST_JUDE_LEISH: Cytotoxicity at 2uM final concentration against transgenic Leishmania Mexicana promastigotes LmGLUT1 that are glucose transport deficient and complemented with the human glucose transporter GLUT1. Activity is measured by DNA content using SYBR green in vitro).
Solute carrier family 2, facilitated glucose transporter member 1 (Homo sapiens), sequence (P11166 whole entry): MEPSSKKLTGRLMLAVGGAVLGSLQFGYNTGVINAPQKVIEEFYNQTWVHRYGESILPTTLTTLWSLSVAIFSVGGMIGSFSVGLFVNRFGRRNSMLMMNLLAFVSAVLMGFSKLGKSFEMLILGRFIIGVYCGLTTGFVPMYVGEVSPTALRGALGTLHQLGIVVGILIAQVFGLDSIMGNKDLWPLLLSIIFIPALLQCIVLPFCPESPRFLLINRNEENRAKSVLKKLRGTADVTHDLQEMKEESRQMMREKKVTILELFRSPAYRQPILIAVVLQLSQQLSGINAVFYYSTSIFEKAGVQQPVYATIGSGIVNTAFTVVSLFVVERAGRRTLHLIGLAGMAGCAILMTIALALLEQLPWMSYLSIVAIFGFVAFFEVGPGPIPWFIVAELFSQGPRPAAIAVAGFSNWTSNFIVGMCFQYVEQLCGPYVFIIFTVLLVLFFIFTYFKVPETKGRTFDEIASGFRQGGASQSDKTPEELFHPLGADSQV
Format: functional
`CCCC(CNCc1cccc(OC(F)(F)C(F)F)c1)CNc1cc(=O)c2ccccc2[nH]1` (stereo not given) gave an inhibition of -0.75%.
`CCN(CC)c1ccccc1CNC(=O)c1cc(Cl)c(N)cc1OC` showed an inhibition of 9.4%.
For `CCN(CC)S(=O)(=O)c1ccc(Cl)c(C(=O)Nc2ccc3nc(C)sc3c2)c1`, the inhibition was -2.24%.
Compound `O=C(/C=C/c1ccc2ccccc2c1)NCC1(c2ccc(-c3ccccc3)cc2)CCOCC1` has an inhibition of 2.52%.
Work on `O=C(Nc1cccc(-c2cccc(-c3nc4ccccc4[nH]3)c2)c1)Nc1ccc(F)c(F)c1F` yielded an inhibition of 2.74%.
With `CCCCN1Cc2c(n(CC(=O)Nc3ccccc3)c3cc(-c4ccccc4)nn3c2=O)C1=O` the inhibition was 1.25%.
Work on `Cc1cccc2nc(-c3ccc(-c4ccc(NC(=O)Nc5ccc(Cl)c(Cl)c5)cc4)s3)[nH]c12` yielded an inhibition of 1.5%.
`COc1cccc(C(=O)C2CC2CN(C)CC(O)c2cc(C)c(OC)cc2C)c1` (stereo not given) was tested, and the inhibition was 1.05%.
`O=C(Nc1cccc(C(F)(F)F)c1)c1cccc(S(=O)(=O)NCC2CCCN(CC3CCCCC3)C2)c1` (stereo not given) gave an inhibition of -0.44%.
With `Cn1cc(Br)c(-c2cccc(Nc3ccnc4cc(-c5nccs5)ccc34)c2)n1` the inhibition was 3.67%.
`CC1=C(C(=O)OCCOCc2ccccc2)C(c2ccccc2C(F)(F)F)C(C(=O)OCCOCc2ccccc2)=C(C)N1` showed an inhibition of -0.46%.
`Cc1cc(OCCCN2CCCCC2C)ccc1NC(=O)COc1ccc(Cl)cc1C(=O)c1cc(Cl)cc(C#N)c1` (stereo not given) was tested, and the inhibition was 74.2%.
In the case of `CC(C)(C)c1ccc(CNCCOc2ccc(Nc3nnc(-c4ccc(-c5ncc[nH]5)cc4)o3)c3ccccc23)cc1`, the inhibition is reported as 2.98%.
Work on `C=CCn1c(Cc2ccccc2)nnc1Sc1ccc(C#N)c([N+](=O)[O-])c1` yielded an inhibition of 3.36%.
`O=C(NC1CCN(Cc2ccccc2)CC1)c1cccc(-c2cc3cc(Cl)c(Cl)cc3[nH]2)c1` showed an inhibition of 2.36%.
Compound `CC(C)Cc1ccc(N2CCN(CCCCNC(=O)c3ccc(NC(=O)c4cc(C(F)(F)F)cc(C(F)(F)F)c4)cc3)CC2)cc1` has an inhibition of 0.41%.
Compound `CCC(C)(C)C1CCc2nc(N)nc(N)c2C1` (stereo not given) has an inhibition of 67%.
Compound `NC(=O)COc1c(C2CCN(CCN3CCC(CNC(=O)c4ccc(-c5ccc(C(F)(F)F)cc5)cc4)CC3)CC2)ccc2c1CCCC2` has an inhibition of 4.85%.
`CC(C)c1ccc(C=CC(=O)N2CCC(CCN3CCC(c4c[nH]c5ccccc45)CC3)CC2)cc1` showed an inhibition of -1.34%.
`N=C(N)NC(=O)Nc1ccc(Cl)c(Cl)c1` was tested, and the inhibition was 3.47%.
Work on `Cc1cccc2nc(-c3ccc(-c4cccc(CNCc5ccc(S(C)(=O)=O)cc5)c4)s3)[nH]c12` yielded an inhibition of 12.5%.
`FC(F)(F)COc1ccc2ccccc2c1CCNCCCCNCCc1c(OCC(F)(F)F)ccc2ccccc12` was tested, and the inhibition was 105%.
`CN(C)CCCN1CCN(C(=O)c2cc3cc(-c4ccccc4)ccc3n2S(=O)(=O)c2ccccc2)CC1` showed an inhibition of 60.9%.
For `Cc1ccc(C(=O)Nc2ccc(Nc3ccnc4cc(-c5nccs5)ccc34)cc2O)cc1`, the inhibition was 6.24%.
`COc1cc(OC)c2c(C)cc(NCCCN3CCOCC3)nc2c1` gave an inhibition of 1.92%.
`CN1CCN(Cc2cccc(-c3ccc4c(Nc5ccc(Oc6ccccc6)cc5)ccnc4c3)c2)CC1` showed an inhibition of 12.9%.
For `CO/C(=C\C=C\c1cc2cc(Cl)c(Cl)cc2[nH]1)C(=O)NCCCN1CC(C)N(C)CC1C` (stereo not given), the inhibition was 7.33%.
`O=C(Nc1ccncc1)c1cn(-c2ccccc2)nc1-c1cccs1` gave an inhibition of 5.19%.
`COCCNCc1ncsc1-c1ccc2c(Nc3ccc(Oc4ccccc4)cc3)ccnc2c1` was tested, and the inhibition was 0.02%.
For `O=C1NC(=O)C(c2ccc(Cl)cc2)=C1Nc1cccc(S(=O)(=O)C(F)(F)F)c1`, the inhibition was 1.37%.
Work on `COc1ccc(-c2nnc(Sc3ccc(C#N)c([N+](=O)[O-])c3)n2CCC(C)C)cc1` yielded an inhibition of 5.19%.
`COc1ccc2[nH]c(C)cc(=NN=Cc3ccncc3)c2c1` gave an inhibition of 3.45%.
Work on `CN(C)Cc1cccc(-c2ccc(NC(=O)c3ccc4c(=O)n(CCN5CCCCC5)cnc4c3)cc2)c1` yielded an inhibition of 3.67%.
`Fc1cccc(COc2ccc(Nc3ncnc4ccc(C#C[C@H]5CCCN5)cc34)cc2Cl)c1` showed an inhibition of 1.39%.
Work on `CCCNc1nc(Nc2ccccc2C)nc2ccccc12` yielded an inhibition of 38.1%.
Work on `CCC(C)NCC(O)(c1ccc(Cl)cc1)c1ccc(Cl)cc1` (stereo not given) yielded an inhibition of -2.33%.
Compound `CC(C)=C(C(=O)OCc1ccccc1)N1C(=O)[C@@H](NC(c2ccccc2)(c2ccccc2)c2ccccc2)[C@H]1[S+]([O-])CC(=O)OC(C)(C)C` (stereo not given in full) has an inhibition of 0.68%.
For `CC(=O)Nc1ccc(S(=O)(=O)N(Cc2cccc(Oc3ccccc3)c2)C2CCN(C/C=C(\C)CCC=C(C)C)CC2)cc1`, the inhibition was -0.15%.
With `COc1ccc(-c2ccc(NC(=O)c3ccc(Cl)cc3)cc2)cc1CN1CCNCC1` the inhibition was 1.97%.
`CCC[C@@H]([C@@H](CC1CCCCC1)C(=O)N[C@H](C(=O)Nc1nccc(N)n1)C(C)(C)C)N(O)C=O` gave an inhibition of 3.28%.
